Assay results reported in PubChem BioAssay (NCATS).
Several values for one entry are separate records, joined by “and”; a condition that tells them apart may be missing. Equal values may be shown once. Records with an inconclusive call do not appear. Values without a mark were called inactive. Activity calls are given as the source filed them. Calls come from the whole dose curve; as a rule, active = well fitted inhibition curve with a large enough effect; inconclusive = small, poorly fitted or top-dose-only effect; inactive = flat fitted curve, though single readings scatter.

system: HaCat; experiment: Cytotoxic Profiling of Annotated Libraries Using Quantitative High-Throughput Screening (AID 1296008); conditions: Five cell lines viability, CellTiter-Glo ATP luminescence, 48-72 h; max response: stronger effect = lower value; note: nearly all actives have a fitted effect of over 60% in size
In short: (§1)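 Cytotoxicity was measured as CellTiter-Glo ATP luminescence, read after 10 min at room temperature. Compound treatment of the cells lasted 48 or 72 hr at 37 degrees Celsius in a qHTS format.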
% is set by controls: 0 for no effect and ±100 for the full control effect.

**Q.** `CC(C)=CCN1CC[C@@]2(C)c3cc(O)ccc3C[C@@H]1[C@@H]2C` was tested. Which max response did it give?
**A.** -13.3%

**Q.** Which outcome does the source give for `ClC1=C(Cl)C2(Cl)C(CBr)CC1(Cl)C2(Cl)Cl` (stereo unspecified) here?
**A.** inactive

**Q.** How did the outcome turn out when `CCN(CC)C(C)C(=O)c1ccccc1` (stereo unspecified) was run?
**A.** inactive

**Q.** Which outcome does the source give for `C[C@]12CC[C@H]3[C@@H](CC=C4C[C@@H](O)CC[C@@]43C)[C@@H]1CC[C@@H]2O` here?
**A.** inactive

**Q.** `CCN(CC)Cc1nccn1-c1ccc([N+](=O)[O-])cc1C(=O)c1ccccc1Cl` was tested. Which outcome did it give?
**A.** inactive

**Q.** How did the max response turn out when `CCc1cc(OC)c(C[C@H](C)N)cc1OC` was run?
**A.** 0.504%

**Q.** How did the outcome turn out when `O=C(NC(=O)c1c(F)cccc1F)Nc1cc(Cl)c(OC(F)(F)C(F)C(F)(F)F)cc1Cl` (stereo unspecified) was run?
**A.** inactive

**Q.** Which outcome does the source give for `COc1ccc(OC)c(CC(C)N)c1` (stereo unspecified) here?
**A.** inactive

**Q.** With `CCOC(=O)NC(C)(C)Cc1ccc(Cl)cc1` as the compound, how does the max response read?
**A.** 1.84%

**Q.** With `C[C@@H]1CC[C@H]2[C@@H](C)C(=O)O[C@@H]3O[C@@]4(C)CC[C@@H]1[C@]32OO4` as the compound, how does the outcome read?
**A.** inactive

**Q.** How did the max response turn out when `CC(C)(C)OC(=O)c1ncn2c1[C@@H]1CCCN1C(=O)c1c(Br)cccc1-2` was run?
**A.** 3.04%

**Q.** Which max response does the source give for `COc1ccc(C(=O)N2CCCC2=O)cc1` here?
**A.** -10.2% and -4.53%

**Q.** For `CC[C@H]1C[C@H]2[C@@H]3CCC4=CC(=O)CC[C@@H]4[C@H]3CC[C@]2(C)[C@H]1O`, which max response is on record?
**A.** 2.56%

**Q.** `CCC1(CC)C(=O)NC(=O)NC1=O` was tested. Which outcome did it give?
**A.** inactive

**Q.** How did the outcome turn out when `CN(C)CCc1c[nH]c2cccc(O)c12` was run?
**A.** inactive

system: KB-3-1; experiment: as above; conditions: Five cell lines viability, CellTiter-Glo ATP luminescence, 48-72 h; max response: stronger effect = lower value
In short: as §1

**Q.** For `C[C@H]1CNCCc2ccc(Cl)cc21`, which max response is on record?
**A.** -14.3%

**Q.** For `CC[C@H]1C[C@@H]2C[C@H]3c4[nH]c5ccc(OC)cc5c4CCN(C2)[C@@H]13`, which max response is on record?
**A.** -8.79%

**Q.** With `CCCN(CCC)CCc1c[nH]c2ccccc12` as the compound, how does the max response read?
**A.** -20.7%

**Q.** With `OC(c1ccccc1)(c1ccccc1)C1CCNCC1` as the compound, how does the max response read?
**A.** -11.7%

**Q.** With `C=CCOC(Cn1ccnc1)c1ccc(Cl)cc1Cl` (stereo unspecified) as the compound, how does the max response read?
**A.** 2.22%

**Q.** Which max response does the source give for `C[C@H]1C(=O)O[C@@H]2CCN3CC=C(COC(=O)[C@](C)(O)[C@]1(C)O)[C@H]23` here?
**A.** -11.3%

**Q.** For `Nc1ccc(N)cc1`, which max response is on record?
**A.** -3.68%

**Q.** For `CCOC(=O)NC(O)C(Cl)(Cl)Cl` (stereo unspecified), which max response is on record?
**A.** 11.7%

**Q.** `CN1CCc2cc(Cl)c(O)cc2[C@H]2c3ccccc3CC[C@@H]21` was tested. Which max response did it give?
**A.** 18%

**Q.** Which max response does the source give for `CCN(CC)CCOC(=O)C(C)(c1ccccc1)c1ccccc1` here?
**A.** -6.01%

**Q.** How did the max response turn out when `Cc1cccc(Cc2cnc[nH]2)c1C` was run?
**A.** -11.3%

**Q.** With `CCCCC1C(=O)NC(=O)N(C2CCCCC2)C1=O` (stereo unspecified) as the compound, how does the max response read?
**A.** 2.39%

**Q.** `COc1cc(C[C@@H](C)N)c(OC)cc1Br` was tested. Which max response did it give?
**A.** -0.0524%

**Q.** How did the max response turn out when `CC(C)=C[C@@H]1[C@@H](C(=O)OCc2coc(Cc3ccccc3)c2)C1(C)C` was run?
**A.** 6.83%

**Q.** With `CNC(=O)NC(O)C(Cl)(Cl)Cl` (stereo unspecified) as the compound, how does the max response read?
**A.** 2.2%

**Q.** For `COP(=S)(OC)Oc1ccc(S(N)(=O)=O)cc1`, which max response is on record?
**A.** 0.165%

**Q.** How did the max response turn out when `O=C(CCCN1CCC(n2c(=O)[nH]c3ccccc32)CC1)c1ccc(F)cc1` was run?
**A.** -5.74%

**Q.** For `Oc1c(Br)cc(Br)cc1Br`, which max response is on record?
**A.** -5.6%

**Q.** `CC(C)C(Br)C(=O)NC(N)=O` (stereo unspecified) was tested. Which max response did it give?
**A.** -15.8%

**Q.** Which max response does the source give for `O=c1n(Cl)c(=O)n(Cl)c(=O)n1Cl` here?
**A.** 7.13%

**Q.** How did the max response turn out when `C[C@]12C=CC(=O)C=C1CC[C@@H]1[C@@H]2CC[C@@]2(C)[C@H]1CC[C@]2(C)O` was run?
**A.** -13.2%

**Q.** For `CC(C)=CCN1CC[C@@]2(C)c3cc(O)ccc3C[C@@H]1[C@@H]2C`, which max response is on record?
**A.** -12.1%

**Q.** For `ClC1=C(Cl)C2(Cl)C(CBr)CC1(Cl)C2(Cl)Cl` (stereo unspecified), which max response is on record?
**A.** -4.74%

**Q.** Which max response does the source give for `CCN(CC)C(C)C(=O)c1ccccc1` (stereo unspecified) here?
**A.** -1.49%

**Q.** With `C[C@]12CC[C@H]3[C@@H](CC=C4C[C@@H](O)CC[C@@]43C)[C@@H]1CC[C@@H]2O` as the compound, how does the max response read?
**A.** -11.4%

**Q.** Which max response does the source give for `CCN(CC)Cc1nccn1-c1ccc([N+](=O)[O-])cc1C(=O)c1ccccc1Cl` here?
**A.** -4.42%

**Q.** `CCc1cc(OC)c(C[C@H](C)N)cc1OC` was tested. Which max response did it give?
**A.** -8.43%

**Q.** Which max response does the source give for `O=C(NC(=O)c1c(F)cccc1F)Nc1cc(Cl)c(OC(F)(F)C(F)C(F)(F)F)cc1Cl` (stereo unspecified) here?
**A.** 8.21%

**Q.** With `COc1ccc(OC)c(CC(C)N)c1` (stereo unspecified) as the compound, how does the max response read?
**A.** -0.889%

**Q.** Which max response does the source give for `CCOC(=O)NC(C)(C)Cc1ccc(Cl)cc1` here?
**A.** 2.37%

**Q.** Which max response does the source give for `C[C@@H]1CC[C@H]2[C@@H](C)C(=O)O[C@@H]3O[C@@]4(C)CC[C@@H]1[C@]32OO4` here?
**A.** -14.6%

**Q.** Which max response does the source give for `CC(C)(C)OC(=O)c1ncn2c1[C@@H]1CCCN1C(=O)c1c(Br)cccc1-2` here?
**A.** -1.12%

**Q.** Which max response does the source give for `COc1ccc(C(=O)N2CCCC2=O)cc1` here?
**A.** -8.06%

**Q.** For `CC[C@H]1C[C@H]2[C@@H]3CCC4=CC(=O)CC[C@@H]4[C@H]3CC[C@]2(C)[C@H]1O`, which outcome is on record?
**A.** inactive

**Q.** With `CCC1(CC)C(=O)NC(=O)NC1=O` as the compound, how does the max response read?
**A.** -1.45%

**Q.** Which max response does the source give for `CN(C)CCc1c[nH]c2cccc(O)c12` here?
**A.** -8.17%
